IDE exosite inh – exo-site inhibitors of human insulin-degrading enzyme | P14735 | purified IDE, FL-6b probe fluorescence polarization; active compounds read low | AID 1259349 | z-score at 20 µM | hit rate 6.3% among 17,000;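 active means z-score of -3 or lower, meaning strong loss of probe binding signal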;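 further: His-tagged human IDE residues 42-1019 made in E. coli with 30 nM FL-6b probe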
Numbers without * were called inactive. The entries come from a sample that favours hits as a whole.

SMILES	IDE exosite inh
COCCNC(=O)C[C@@H]1CC[C@@H]2[C@H](COc3ccc(NS(=O)(=O)c4ccc(Cl)cc4)cc3C(=O)N2C)O1	-1.51
C/C=C/c1ccc([C@H]2[C@H](CO)N3C(=O)CN(C(=O)c4ccc(F)cc4)C[C@@H]23)cc1	2.38
N#C[C@H]1[C@H](c2ccc(-c3ccccc3F)cc2)[C@H](CO)N1C(=O)c1ccccn1	-3.1*
CCN1CC(=O)N2[C@H](CO)[C@@H](c3ccc(Br)cc3)[C@@H]2C1	0.326
OC[C@H]1[C@@H](c2ccc(-c3cccc(F)c3)cc2)[C@H]2CN(Cc3cncnc3)CCCCN21	1.45
O=C(Nc1ccccc1F)N1CC(=O)N2[C@H](CO)[C@@H](c3ccc(C#Cc4ccccc4)cc3)[C@H]2C1	-0.574
O=C(C[C@@H]1CC[C@H]2[C@@H](COC[C@H](O)CN2C(=O)Nc2cc(Cl)cc(Cl)c2)O1)N1CCOCC1	0.274
O=C(c1ccccn1)N1CC(=O)N2[C@H](CO)[C@@H](c3ccc(C#Cc4ccccc4)cc3)[C@H]2C1	-9.37*
O=C(c1cccnc1)N1CC(=O)N2[C@H](CO)[C@@H](c3ccc(/C=C/c4ccccc4)cc3)[C@H]2C1	-5.41*
COc1cccc(-c2ccc([C@H]3[C@H](CO)N4C(=O)CN(C(=O)C5CCCCC5)C[C@@H]34)cc2)c1	-5.64*
CO[C@@H]1CN(C)C(=O)c2cc(NC(=O)c3ccc(F)cc3)ccc2OC[C@@H](C)N(C(=O)CC2CC2)C[C@@H]1C	0.368
CCN(C[C@H]1N[C@H](CO)[C@@H]1c1ccc(-c2cccc(C#N)c2)cc1)C(C)=O	4.26
COc1cccc(NC(=O)N[C@@H]2C=C[C@@H](CC(=O)NCc3ccncn3)O[C@H]2CO)c1	1.72
O=C(Cc1ccccc1)N1CC(=O)N2[C@H](CO)[C@@H](c3ccc(C4=CCCC4)cc3)[C@@H]2C1	1.73
C[C@H](NC(=O)[C@H]1[C@H](CO)[C@H]2Cn3c(ccc(-c4ccccc4)c3=O)[C@H]2N1C)c1ccccc1	0.672
Cc1ccccc1S(=O)(=O)N1CCCCN2[C@H](C1)[C@H](c1ccc(-c3cccc(F)c3)cc1)[C@@H]2CO	2.81
CN1C(=O)c2cc(NC(=O)Nc3ccccc3Cl)ccc2OC[C@@H]2O[C@@H](CC(=O)NCCCN3CCOCC3)CC[C@H]21	-1.04
O=C(c1ccc(F)cc1)N1CC(=O)N2[C@H](CO)[C@H](c3ccc(C#CCC4CCCC4)cc3)[C@@H]2C1	-0.912
CC(C)NC(=O)N1CCCCN2[C@H](CO)[C@H](c3ccc(C#C[C@H](C)O)cc3)[C@@H]2C1	-0.262
O=C(Nc1cc(F)ccc1F)N1CC(=O)N2[C@H](C1)[C@@H](c1ccc(-c3ccccc3)cc1)[C@@H]2CO	-2.71
O=C(Nc1cc(F)ccc1F)N1CC(=O)N2[C@H](CO)[C@H](c3ccc(-c4cccnc4)cc3)[C@H]2C1	-4.47*
O=C(Nc1ccccc1F)N1CC(=O)N2[C@H](C1)[C@@H](c1ccc(C#Cc3ccccc3)cc1)[C@@H]2CO	-2.8
O=C(c1ccc2c(c1)OCO2)N1CC(=O)N2[C@H](CO)[C@H](c3ccc(C#CC4CCCC4)cc3)[C@@H]2C1	-0.331
O=C(CN1CCOCC1)N1CCCCN2[C@H](CO)[C@H](c3ccc(-c4ccccc4F)cc3)[C@H]2C1	-0.747
O=C(CN1CCOCC1)N1CCCCN2[C@H](CO)[C@@H](c3ccc(/C=C/c4ccccc4)cc3)[C@@H]2C1	-3.73*
SMILES	IDE exosite inh
O=C(C1CCOCC1)N1CC(=O)N2[C@H](CO)[C@@H](c3ccc(/C=C/c4ccccc4)cc3)[C@@H]2C1	-5.5*
Cc1cccc(-c2ccc([C@@H]3[C@@H](CO)N4CCCCN(C(=O)c5ccncc5)C[C@@H]34)cc2)c1	-3.14*
COc1ccccc1NC(=O)N1C[C@@H]2N[C@H](C1)C2c1ccc(/C=C/c2ccccc2)cc1 (some centres not stated)	-0.388
CN1c2ccc(-c3cccc(C#N)c3)cc2[C@@H]2[C@@H](CCN2C(=O)CN2CCOCC2)[C@H]1CO	1.49
O=C(Nc1ccc(F)cc1)N1CC(=O)N2[C@H](CO)[C@@H](c3ccc(-c4cccc(F)c4)cc3)[C@@H]2C1	-2.2
COc1ccccc1-c1ccc2c(c1)[C@H]1[C@H](CCN1C(=O)CN1CCOCC1)[C@H](CO)N2C	-3.33*
CC(C)NC(=O)N1CCCCN2[C@H](C1)[C@@H](c1ccc(C#C[C@H](C)O)cc1)[C@@H]2CO	0.794
O=C(c1ccc2c(c1)OCO2)N1C[C@@H]2N[C@H](C1)C2c1ccc(/C=C/c2ccccc2)cc1 (some centres not stated)	-0.413
CCCNC(=O)N1[C@H](CO)[C@@H](c2ccccc2-c2cccc(C)c2)[C@@H]1C#N	-0.82
COc1cccc(-c2ccc([C@H]3[C@H]4CN(S(=O)(=O)c5cccs5)CCCCN4[C@H]3CO)cc2)c1	0.231
Cc1ccccc1S(=O)(=O)N1CCCCN2[C@H](CO)[C@@H](c3ccc(-c4cccnc4)cc3)[C@@H]2C1	-11.6*
CCS(=O)(=O)N1CCCCN2[C@H](CO)[C@H](c3ccc(-c4ccc(C#N)cc4)cc3)[C@H]2C1	1.69
COc1cccc(NC(=O)N[C@@H]2CC[C@@H](CC(=O)N3CCN(C)CC3)O[C@H]2CO)c1	1.69
COc1cc(CN2[C@@H]3CNC[C@H]2C3c2ccc(-c3cccc(C)c3)cc2)cc(OC)c1 (some centres not stated)	-7.18*
O=C(Nc1ccccc1F)N1CC(=O)N2[C@H](CO)[C@@H](c3ccc(-c4ccccc4)cc3)[C@H]2C1	-1.41
CCCNC(=O)N(C)C[C@H]1N[C@@H](CO)[C@@H]1c1ccc(C2=CCCCC2)cc1	3.99
CS(=O)(=O)N1CCCCN2[C@H](C1)[C@@H](c1ccc(-c3cccc(C#N)c3)cc1)[C@@H]2CO	1.69
O=C(Nc1cc(F)ccc1F)N1CC(=O)N2[C@H](C1)[C@H](c1ccc(-c3cccc(F)c3)cc1)[C@@H]2CO	-0.134
N#Cc1ccc(-c2ccc([C@H]3[C@@H](CO)N4C(=O)CNC[C@H]34)cc2)cc1	0.537
O=C(Cc1ccncc1)NCC[C@H]1CC[C@H](NS(=O)(=O)c2ccccc2Cl)[C@H](CO)O1	1.76
Cc1ccccc1-c1ccc([C@@H]2[C@H](CO)N3CCCCN(C(=O)CN4CCOCC4)C[C@@H]23)cc1	-13.7*
O=C(NC1CCCCC1)N1CC(=O)N2[C@@H](CO)[C@H](c3ccc(-c4ccccc4)cc3)[C@@H]2C1	-0.884
COc1ccc(-c2ccccc2[C@H]2[C@@H](CO)N(C(=O)C3CC3)[C@H]2C#N)cc1	4
CC(C)NC(=O)N1CCCCN2[C@H](CO)[C@H](c3ccc(C#Cc4ccccc4)cc3)[C@H]2C1	-5.02*
O=C(C1CC1)N1CC(=O)N2[C@H](C1)[C@@H](c1ccc(C#CCc3ccccc3)cc1)[C@@H]2CO	-0.965
CO[C@H](CN(C)C(=O)Nc1ccc(Cl)cc1)[C@@H](C)CN(Cc1ccccc1Cl)[C@H](C)CO	2
CCC(=O)N1[C@H](CO)[C@@H](c2ccccc2)C12CN(C(=O)CN1CCOCC1)C2	0.552
Cn1cnc(S(=O)(=O)N2CCCCN3[C@H](C2)[C@H](c2ccc(-c4cccc(F)c4)cc2)[C@@H]3CO)c1	3.29
OC[C@@H]1[C@@H](c2ccccc2)C2(CN(Cc3ccccn3)C2)N1CCC(F)(F)F	0.523
COCC(=O)N1CCCCN2[C@H](CO)[C@H](c3ccc(-c4ccc(C)cc4)cc3)[C@H]2C1	0.0987

High-throughput results as filed in PubChem.
